# Measurements published in PubChem BioAssay (NCI).
# This is part of a sample that, as a whole, favours compounds with a hit. Of some 83,000 tested, about 20% had one in any assay.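 Note: values are percent growth. 100 is the growth of untreated cells, values between 100 and 0 indicate rising inhibition; between -100 and 0 indicates cell death.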 The source made the active and inactive calls. Rule for the calls: active = growth percent below 10; inactive = the rest.
# System: SK-OV-3 ovarian
# Experiment: NCI-60 one-dose screen, 48 h (100 = growth as untreated, 0 = no growth, -100 = all killed)
# Conditions: 10 µM
row,Compound,growth
1,NC(CSC(c1ccccc1)(c1ccccc1)c1cccc2ccccc12)C(=O)O (stereo not given),106% (inactive)
2,CC(=O)[C@H]1CC[C@]2(C)[C@@H]1CC[C@@H]1[C@@]3(C)CC(CCC#N)(CCC#N)C(=O)C(C)(C)[C@@H]3CC[C@]12C,103% (inactive)
3,NC1=NC(c2ccc(Cl)cc2)C2=C(N1)/C(=C/c1ccc(Cl)cc1)CCC2 (stereo not given),80.6% (inactive)
4,C/C(=N\O)c1ccc(NC(=O)CSc2nnc(-c3ccccc3)n2-c2ccccc2)cc1,39.3% (inactive)
5,NC1=CC(=O)C(=O)c2cccnc21,93.9% (inactive)
6,C[n+]1c2ccccc2nc2ccccc21,52% (inactive)
7,COc1cc(-c2nn(-c3ccc(NC(=O)NCCNS(=O)(=O)c4ccc(F)cc4)cc3)cc2-c2ccncc2)ccc1Cl,18.1% (inactive)
8,O=C(CSc1nccc(Nc2cccc3ccccc23)n1)c1ccc(Cl)cc1,86.4% (inactive)
9,CCCCCCCCCCOC(c1ccccc1)c1ccccc1,96.6% (inactive)
10,O=C1/C=C/[C@@H](O)[C@@H]2C[C@@H](O)C[C@H]2/C=C/CCC[C@H](CCc2ccc(C(F)(F)F)cc2)O1,12.5% (inactive)
11,O=C(O)c1cn(C2CC2)c2cc(N3CCN(C(=O)c4cc(-c5ccc(Cl)cc5)nc5ccccc45)CC3)c(F)cc2c1=O,77.9% (inactive)
12,CN(C)CCC1(c2ccccc2)CCN(C)C1=O (stereo not given),100% (inactive)
13,COc1ccc(Nc2cnc3cc(NS(=O)(=O)c4ccc(C)cc4)ccc3n2)cc1,88% (inactive)
14,COc1cc(-c2nn(-c3cccc(NC(=O)CCNc4ccc(N5CCOCC5)cc4)c3)cc2-c2ccncc2)ccc1Cl,34.7% (inactive)
15,COc1cccc(-c2nc3sccn3c2-c2cccc(S(C)(=O)=O)c2)c1,114% (inactive)
16,COc1cc(CNC(=O)C2CSC3(C)c4ccccc4C(=O)N23)cc(OC)c1OC (stereo not given),104% (inactive)
17,COc1cc2cc(Oc3ccc(NC(=O)c4ccc(Cl)c(C(F)(F)F)c4)cc3)c(C)nc2cc1OC,27.7% (inactive)
18,CN(C)CCCSc1ccccc1NC1=C(Cl)C(=O)C(Nc2ccccc2SCCCN(C)C)=C(Cl)C1=O,93.6% (inactive)
19,COc1ccc(-c2cc(-c3ccc(Cl)cc3)nc(SCCCCCCC(=O)NO)n2)cc1OC,58.2% (inactive)
20,O=C(NCCNC(=O)c1ccc(F)cc1)Nc1ccc(-n2cc(-c3ccncc3)c(-c3ccc(Cl)c(O)c3)n2)cc1,-8.18% (active)

row,Compound,growth
1,Cc1ccc(Cl)cc1NC(=O)CCl,93.5% (inactive)
2,Nc1ncc(-c2cnn(C3CCNCC3)c2)cc1-c1nc2ccccc2o1,3.49% (active)
3,O=C(CCCSc1nc(-c2ccccc2)cc(-c2ccc(Cl)cc2)n1)NO,11.7% (inactive)
4,COc1ccc2nc3cc(Cl)ccc3c(Nc3cc(CN4CCCC4)c(O)c(CN4CCCC4)c3)c2n1,29.8% (inactive)
5,CN(C)CCOc1cccc(-c2nc3sccn3c2-c2ccnc(S(C)(=O)=O)n2)c1,96.5% (inactive)
6,Cc1ccc(C(=O)C2C(=O)C3CCC2C3)cc1 (stereo not given),107% (inactive)
7,COc1cc(-c2csc(NC(=O)Nc3cc(C(F)(F)F)cc(C(F)(F)F)c3)n2)cc(OC)c1OC,0.491% (active)
8,O=C(CNc1nnc(-c2cccnc2SCc2ccccc2)s1)Nc1nc(Cl)cc(Cl)n1,99.2% (inactive)
9,O=C(O)c1ccc(-n2cc(CNc3ccc(Oc4ccccc4)cc3)c(-c3ccccc3)n2)cc1,112% (inactive)
10,C/C=C/C1=CN2C(=O)c3cc(OC4OC(C)C(NC)C(C)(O)C4O)c(C)c(O)c3N=C[C@@H]2C1 (stereo not given in full),1.76% (active)
11,COc1ccc(/C(C#N)=C/c2ccccc2OC)cc1,33.2% (inactive)
12,O=S(=O)(O)c1ccc(Cl)cc1,92.6% (inactive)
13,N#CCc1csc(Cc2ccccc2)n1,104% (inactive)
14,O=C(/C=C/C=C/c1c(C2CC2)nc2ccccc2c1-c1ccc(F)cc1)c1cccs1,42.6% (inactive)
15,N#CC1=C(N)Oc2cc(N)ccc2C1c1cccnc1 (stereo not given),93.7% (inactive)
16,O=C(Cn1cc(CO)nn1)Nc1nc2ccccc2s1,104% (inactive)
17,CCn1c(SCCc2ccccc2)nnc1-c1nn(-c2ccc(Cl)cc2Cl)c(-c2ccc(Cl)cc2)c1C,79.1% (inactive)
18,Cc1cc(C(C#N)c2ccc(Cl)cc2)c(Cl)cc1NC(=O)c1cc(I)cc(I)c1O (stereo not given),85.2% (inactive)
19,Cn1cnc([N+](=O)[O-])c1/C=C1\Oc2ccc(Br)cc2C1=O,89.9% (inactive)
20,Cc1cc(Cl)ccc1Nc1nc(C(F)(F)F)ccc1C(=O)N/N=C/c1c(Cl)cccc1Cl,-12.9% (active)
